Compound activity (PubChem)
This is a sample that favours compounds with a hit; in the whole collection about 19% have one here.
KB-3-1 cytotox = qHTS assay for MDR1-selective chemotherapeutics: Primary screen using the parental adenocarcinoma cell KB-3-1. AID 1347075, 2019. Potency, µM (titrated, usually from 46.1 µM), actives largely listed as cytotoxic. 400,000 compounds, 1.4% hits. KB-3-1 viability, CellTiter-Glo ATP luminescence, 72 h; note: nearly all actives have a fitted effect of over 60% in size
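KB-3-1 parental drug-naive adenocarcinoma cells in DMEM/10% FBS, incubated 72 h at 37 C with pin-transferred compounds across a concentration series. Viability by CellTiter-Glo luminescence; concentration-response curves fitted after normalization.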
HT1080 IDH1KD tx = qHTS for induction of synthetic lethality in tumor cells producing 2HG: qHTS for the HT-1080-IDH1KD cell line | HT-1080 IDH1 knockdown viability, ATP luminescence, 48 h | Potency, µM (series often up to 46.1 µM), most hits filed as cytotoxic | 360,000 compounds, 2% hits | AID 686971, 2013
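Viability of IDH1-knockdown HT-1080 fibrosarcoma cells was assessed by CellTiter-Glo after 48 h at 37 °C with titrated compound; concentration-effect curves were classified by fit quality and response size.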
TDP1 cell CPT = qHTS for Inhibitors of human tyrosyl-DNA phosphodiesterase 1 (TDP1): qHTS in cells in presence of CPT. chicken DT40 Tdp1-/-;hTDP1 cells + 20 nM CPT, ATP luminescence, 48 h. Potency, µM (top dose mostly 46.2 µM), actives largely listed as inhibitors. 420,000 compounds, 12% hits. AID 686979, 2013; note: nearly all actives have a fitted effect of over 55% in size
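Chicken DT40 Tdp1-/- cells complemented with human TDP1, 400 cells/well, exposed to compounds plus 20 nM camptothecin for at least 48 h at 37 C; viability read as ATP content by CellTiter-Glo luminescence.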
TDP1 cell noCPT = qHTS for Inhibitors of human tyrosyl-DNA phosphodiesterase 1 (TDP1): qHTS in cells in absence of CPT. DT40 Tdp1-/- hTDP1 cells, no CPT, ATP luminescence, 48 h. 420,000 compounds, 15% hits. Potency, µM (doses to about 46.2 µM), usual class: inhibitors; note: nearly all actives have a fitted effect of over 55% in size
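Seeded 400 DT40-hTDP1 cells/well (vehicle DMSO, no 20 nM CPT); pinned compounds; ≥48 hr at 37 °C; CellTiter-Glo luminescence as viability measure.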
KB-V1 MDR tox = qHTS assay for MDR1-selective chemotherapeutics: Primary screen using the drug-selected MDR subline cells KB-V1; Potency, µM (doses to about 46.1 µM), actives largely listed as cytotoxic; 400,000 compounds, 3.4% hits; KB-V1 MDR cells viability, CellTiter-Glo, 72 h; note: nearly all actives have a fitted effect of over 60% in size
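KB-V1 cells (P-gp-expressing MDR subline of KB-3-1) in phenol-red-free DMEM with 10% FBS were exposed to library compounds over a concentration series for 72 h at 37 degrees C. Viability read by CellTiter-Glo luminescence; concentration-effect curves fitted after normalization.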
HT1080NT lethal = qHTS for induction of synthetic lethality in tumor cells producing 2HG: qHTS for the HT-1080-NT fibrosarcoma cell line; AID 686970, 2013; HT-1080-NT fibrosarcoma viability, CellTiter-Glo ATP luminescence, 48 h; 360,000 compounds, 1.6% hits; Potency, µM (top dose mostly 46.1 µM), most hits filed as cytotoxic;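 note: NT is the 2HG producing partner of a matched IDH1 knockdown line; nearly all actives have a fitted effect of over 55% in size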
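Read-out is CellTiter-Glo luminescence after 10 minutes at room temperature, following 48 hours' compound treatment of HT-1080-NT cells (750 cells/well, RPMI, 5% FBS, 37 degrees C).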
Hits are given with their value; 0 = inactive; ? = inconclusive; - = no result given; [ ] = remark or other dose. Calls come from the whole dose curve; as a rule, active = well fitted curve in the direction sought with a large enough effect; inconclusive = small, poorly fitted or top-dose-only effect, or another doubt; inactive = no such curve, though single readings can be large; an effect the other way counts as inactive or inconclusive.

SMILES	KB-3-1 cytotox	HT1080 IDH1KD tx	TDP1 cell CPT	TDP1 cell noCPT	KB-V1 MDR tox	HT1080NT lethal
CCOc1ccccc1-c1nc(C(N)=O)c2[nH]c(=O)n(-c3ccc(F)cc3)c2n1	0	0	0	0	0	0
O=C(c1cc(Sc2ccc(Cl)cc2)nc2ccccc12)N1CCN(c2ccccn2)CC1	0	0	?	?	?	?
COc1ccc(-c2sc3ccc(N4CCOCC4)cc3c2C#CCCO)cc1	?	23µM	6.5µM	4.6µM	?	23µM
Cc1ccc(Nc2nnc(SCC(=O)c3c(N)n(C4CC4)c(=O)[nH]c3=O)s2)cc1C	?	?	21µM	?	0	0
Cc1cccc(C)c1NC(=O)C(c1ccccc1)n1c(-c2ccccc2)nc2ccccc21 (stereo unspecified)	0	0	?	?	?	0
CCOC(=O)c1cnc2ccc(C)cc2c1N(C)Cc1ccccc1	?	0	?	?	0	0
CCN1CCN(C(=O)C2CCCN(S(=O)(=O)c3cccc4nsnc34)C2)CC1 (stereo unspecified)	0	0	0	0	0	0
O=C(CSc1nc2ccccc2c(=O)[nH]1)c1ccccc1	0	0	20.6µM	29.1µM	0	0
O=C(Nc1ccccc1)c1cc(C2CCCCN2S(=O)(=O)c2cccs2)on1 (stereo unspecified)	0	0	0	?	0	0
COc1cccc(-c2ccc(SCC(=O)NC3CCCCC3)nn2)c1	-	0	?	?	-	0
CC(=O)/C(=N/Nc1ccccc1)N1CCOCC1	0	0	0	0	0	5µM
CCC(=O)Nc1nc2ccc3sc(C)nc3c2s1	?	?	18µM	23µM	?	0
CC(C)C(NC(=O)c1ccccc1)C(=O)OCn1nnc2ccccc2c1=O (stereo unspecified)	0	0	0	0	0	0[9.24 µM]
OC(CC1CC12c1ccccc1-c1ncccc12)(c1ccccc1)c1ccccc1 (stereo unspecified)	0	0	?	16µM	?	0
Cc1ccc(CSc2cn(CC(=O)N3CCCCCC3)c3ccccc23)cc1	-	-	?	20.6µM	-	-
COCCNC(=O)C1(C)Cc2c(-c3ccc(N(C)C)cc3)ccnc2O1 (stereo unspecified)	0	0	5.17µM	4.61µM	0	0
Cc1ccc(-c2ccc3c(c2)O[C@H](CN(C)Cc2cncnc2)[C@@H](C)CN([C@H](C)CO)S3(=O)=O)cc1	0	0	?	23µM	0	0
CN(C)c1ccc(/C=C/c2ccnc3ccc(-c4ccccc4)cc23)cc1	0	-	?	14.1µM	0	-
Cc1ccccc1C(=O)Nc1nc2nc(C)c(C)c(=O)n2[nH]1	-	-	0	0	-	-
Cc1cc(=O)c2cc(C(=O)Nc3ccc(F)cc3)ccc2[nH]1	0	-	0	0	0	-
COc1ccccc1N1CCN(c2ccc3c(c2)S(=O)(=O)c2cccc(C(=O)NCc4cccc(F)c4)c2C3=O)CC1	0	0	?	1.6µM	0	0
CCc1nc2c(OCc3ccc(C(F)(F)F)cc3)cccn2c1N(C)C(=O)C1CC1	0	0	23.1µM	23.1µM	0	0
C/C=C1\COC(C(=O)NCc2cccc(OC)c2OC)(C(F)(F)F)C=C1C=C1CCCCC1 (stereo unspecified)	0	?	15µM	16µM	0	?
Cn1nc(CC(=O)Nc2ccc3c(c2)CCC3)c2ccccc2c1=O	0	2.9µM	3.3µM	1.6µM	0	0
CNc1oc(-c2ccc(OCc3ccccc3)cc2)nc1C#N	0	0	0	0	23µM	0
SMILES	KB-3-1 cytotox	HT1080 IDH1KD tx	TDP1 cell CPT	TDP1 cell noCPT	KB-V1 MDR tox	HT1080NT lethal
CCOC(=O)C1(N(CC)CC)Sc2cc(C)ccc2NC1=O (stereo unspecified)	?	?	16µM	18µM	10µM	?
NC(c1cccc(F)c1)c1nc(-c2ccc(Cl)cc2)cs1 (stereo unspecified)	0	0	?	?	?	0
COc1cccc(OC)c1OCCNCC1CSc2ccccc2O1 (stereo unspecified)	0	?	21µM	10µM	?	?
Cn1c(COc2ccc(Br)cc2)nnc1SC1CCc2ccccc2C1=O (stereo unspecified)	?	0	?	?	16µM	0
CC1(C)CCCN(C(=O)c2coc(=O)c(Br)c2)C1	0	0	0.92µM	0.82µM	0	0
CC(C)Cc1nc(N2CCN(C(=O)c3ccco3)CC2)c(C#N)c2c1CCCC2	0	?	23µM	?	0	?
CN[C@H](C)C(=O)NC[C@H]1O[C@@H](n2cc(C)c(=O)[nH]c2=O)C[C@@H]1O	?	0	0	0	0	0
C/C(N)=C(/C#N)C(=O)CSc1nc2cc(Cl)ccc2s1	0	0	?	0	?	35µM
COc1ccc(C(=O)N2CCN(Cc3ccc4c(c3)OCO4)CC2)cc1OC	0	?	0	?	0	0
COc1ccc(/C=C/C(=O)NCC2Cc3cc(Cl)cc(-c4ncccn4)c3O2)cc1 (stereo unspecified)	-	-	0	0	-	-
CCC1=C(c2ccc(C)cc2)S(=O)(=O)N=C1N1CCC(C(=O)Nc2ccccc2C(=O)OC)CC1	0	-	?	18.4µM	?	-
O=S(=O)(c1ccc2ccccc2c1)N1CCN(c2ccc(O)cc2)CC1	0	?	6.51µM	8.2µM	0	0
O=C(Nc1ccc(NC(=O)C2CC2)cn1)c1ccccc1	0	0	0	0	0	0
COc1ccc(CNC(=O)COC(=O)c2ccc(S(=O)(=O)N3CCCCC3)cc2)cc1	0	0	0	0	0	0
COCCCNC(=O)CN1C(=O)/C(=C/c2ccccc2C)Sc2ccccc21	0	0	0	0	?	0
COc1ccc(OC)c(NC(=O)Nc2nc(C(N)c3ccccc3Cl)cs2)c1 (stereo unspecified)	0	?	?	?	0	?
COc1cc(/C=N/n2nnnc2Nc2ccccc2)cc(OC)c1OC	0	0	14.6µM	18.4µM	2.59µM	0
